Assay results published in PubChem BioAssay (NCATS).
Inconclusive results are not listed. A call without a number means that no potency is given here. Active and inactive are the calls of the source. The call rests on the fitted dose curve; in most records, active means well fitted curve in the direction sought with a large enough effect; inconclusive means small, poorly fitted or top-dose-only effect, or another doubt; inactive means no such curve, though single readings can be large; an effect the other way counts as inactive or inconclusive.

Key:
[1] = molecular target: Aldehyde dehydrogenase, mitochondrial (Homo sapiens) (UniProt P05091); test: qHTS for Inhibitors of the Aldehyde Dehydrogenase Family (ALDH2) Primary screen (AID 2061308); conditions: ALDH2 enzyme inhibition qHTS, 1536-well; series mostly up to 56 µM; further: nearly all actives have a fitted effect of over 55% in size
[2] = molecular target: Retinaldehyde dehydrogenase 3 (Homo sapiens) (UniProt P47895); test: qHTS for Inhibitors of the Aldehyde Dehydrogenase Family (ALDH1A3) Primary screen (AID 2061315); conditions: ALDH inhibition qHTS; series mostly up to 56 µM

SMILES | Potency [1] | Potency [2]
COc1cc(-c2ncn(/C=C\C(=O)OC(C)C)n2)cc(C(F)(F)F)c1 | inactive | inactive
COc1ccc(N2C[C@]34C=C[C@H](O3)C(C(=O)O)C4C2=O)cc1OC (stereo partly drawn) | inactive | inactive
COc1ccc(C2=Nn3c(nnc3-c3ccccc3F)SC2)cc1OC | inactive | inactive
Cc1cc(C)n2ncc(C(=O)Nc3ccccc3Sc3ccccc3)c2n1 | inactive | inactive
O=C(OCC#CCSc1nnc(-c2cccc3ccccc23)o1)c1ccc(F)cc1F | inactive | inactive
COc1cc(O)c(C(CC(=O)N2CC(C)CC(C)C2)c2ccc(O)cc2)c(OC)c1 (stereo not drawn) | inactive | inactive
CCCCC1CCC(C(=O)Nc2ccc(S(=O)(=O)Nc3nccs3)cc2)CC1 (stereo not drawn) | inactive | inactive
Cc1ccc(NS(=O)(=O)c2cc3c(cc2Cl)NC(=O)C3)cc1C | inactive | inactive
O=S(=O)(c1ccc2c(c1)OCCO2)C1CCC(O)CC1 (stereo not drawn) | inactive | inactive
Cc1ccc(S(=O)(=O)Nc2cnccc2C(=O)Nc2nc(-c3ccc(Oc4ccccc4)cc3)cs2)cc1 | inactive | inactive
CC(=O)c1ccc(O[C@@H]2O[C@H](CO)[C@@H](O)[C@H](O)[C@H]2O)cc1 | inactive | inactive
NC(=O)C1CCN(c2nc(-c3cccc4ccccc34)cs2)CC1 | inactive | inactive
Cc1cc(-c2nnc3n2CCC3)c(C)n1-c1ccccc1 | inactive | inactive
CCCCCn1ncc2c3sc(C)cc3n(C)c2c1=O | inactive | inactive
COc1ccc(NC(=O)C(OC(=O)CNC(=O)c2ccccc2)c2ccccc2)cc1Cl (stereo not drawn) | inactive | inactive
O=[S+]([O-])(Nc1ccccc1F)c1cccc(NC/C=C/c2ccccc2)c1 | inactive | inactive
Cc1ccc(S(=O)(=O)Nc2cnccc2C(=O)Nc2cccc3ccccc23)cc1 | inactive | inactive
O=S(=O)(NCCCNS(=O)(=O)c1c(F)cccc1F)c1ccc2c(c1)OCCO2 | inactive | inactive
O=C1CCCC2=C1C(c1[nH]ncc1Cl)N=C(c1nc3ccccc3o1)N2 (stereo not drawn) | inactive | inactive
